Records with an inconclusive call do not appear. The source made the active and inactive calls. The call rests on the fitted dose curve; in most records, active means well fitted inhibition curve with a large enough effect; inconclusive means small, poorly fitted or top-dose-only effect; inactive means flat fitted curve, though single readings scatter.
Experiments:
Experiment in all cases: qHTS profiling for inhibitors of Plasmodium falciparum proliferation (AID 504749); further: nearly all actives have a fitted effect of over 60% in size
CP252 = details: P. falciparum in erythrocytes, SYBR Green DNA, 72 h; series mostly up to 12.8 µM
In short: (§1)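 Three-day growth assay of blood-stage parasites in erythrocytes (0.3% parasitemia, 2.5% hematocrit) at 37 C, 5% CO2, quantified by SYBR Green DNA staining after overnight detergent lysis.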

CP256 = details: P. falciparum in erythrocytes, SYBR Green DNA, 72 h; series mostly up to 28.7 µM
In short: as §1

CP260 = details: P. falciparum in erythrocytes, SYBR Green DNA, 72 h; series mostly up to 28.7 µM
In short: as §1

CP265 = details: P. falciparum in erythrocytes, SYBR Green DNA, 72 h; series mostly up to 12.8 µM
In short: as §1

CP266 = details: P. falciparum in erythrocytes, SYBR Green DNA, 72 h; series mostly up to 12.8 µM
In short: as §1

CP268 = details: P. falciparum in erythrocytes, SYBR Green DNA, 72 h; series mostly up to 28.7 µM
In short: as §1

CP269 = details: P. falciparum in erythrocytes, SYBR Green DNA, 72 h; series mostly up to 28.7 µM
In short: as §1

CP286 = details: P. falciparum in erythrocytes, SYBR Green DNA, 72 h; series mostly up to 28.7 µM
In short: as §1

CP291 = details: P. falciparum in erythrocytes, SYBR Green DNA, 72 h; series mostly up to 28.7 µM
In short: as §1

CP297 = details: P. falciparum in erythrocytes, SYBR Green DNA, 72 h; series mostly up to 28.7 µM
In short: as §1

CP305 = details: P. falciparum in erythrocytes, SYBR Green DNA, 72 h; series mostly up to 28.7 µM
In short: as §1

CP315 = details: P. falciparum in erythrocytes, SYBR Green DNA, 72 h; series mostly up to 28.7 µM
In short: as §1

CP325 = details: P. falciparum in erythrocytes, SYBR Green DNA, 72 h; series mostly up to 28.7 µM
In short: as §1

CP329 = details: P. falciparum in erythrocytes, SYBR Green DNA, 72 h; series mostly up to 28.7 µM
In short: as §1

DIV14 = details: P. falciparum in erythrocytes, SYBR Green DNA, 72 h; series mostly up to 28.7 µM
In short: as §1

DIV17 = details: P. falciparum in erythrocytes, SYBR Green DNA, 72 h; series mostly up to 28.7 µM
In short: as §1

DIV30 = details: P. falciparum in erythrocytes, SYBR Green DNA, 72 h; series mostly up to 28.7 µM
In short: as §1

Dd2 = details: P. falciparum in erythrocytes, SYBR Green DNA, 72 h; series mostly up to 28.7 µM
In short: as §1

ECU = details: P. falciparum in erythrocytes, SYBR Green DNA, 72 h; series mostly up to 28.7 µM
In short: as §1

FAB9 = details: P. falciparum in erythrocytes, SYBR Green DNA, 72 h; series mostly up to 28.7 µM
In short: as §1

GB4 = details: P. falciparum in erythrocytes, SYBR Green DNA, 72 h; series mostly up to 28.7 µM
In short: as §1

HB3 = details: P. falciparum in erythrocytes, SYBR Green DNA, 72 h; series mostly up to 28.7 µM
In short: as §1

ICS = details: P. falciparum in erythrocytes, SYBR Green DNA, 72 h; series mostly up to 28.7 µM
In short: as §1

N140 = details: P. falciparum in erythrocytes, SYBR Green DNA, 72 h; series mostly up to 28.7 µM
In short: as §1

P93_24 = details: P. falciparum in erythrocytes, SYBR Green DNA, 72 h; series mostly up to 28.7 µM
In short: as §1

P94_40 = details: P. falciparum in erythrocytes, SYBR Green DNA, 72 h; series mostly up to 28.7 µM
In short: as §1

PAD = details: P. falciparum in erythrocytes, SYBR Green DNA, 72 h; series mostly up to 28.7 µM
In short: as §1

PC15 = details: P. falciparum in erythrocytes, SYBR Green DNA, 72 h; series mostly up to 28.7 µM
In short: as §1

PC26 = details: P. falciparum in erythrocytes, SYBR Green DNA, 72 h; series mostly up to 28.7 µM
In short: as §1

PC49 = details: P. falciparum in erythrocytes, SYBR Green DNA, 72 h; series mostly up to 28.7 µM
In short: as §1

SC27B = details: P. falciparum in erythrocytes, SYBR Green DNA, 72 h; series mostly up to 28.7 µM
In short: as §1

TAB109 = details: P. falciparum in erythrocytes, SYBR Green DNA, 72 h; series mostly up to 12.8 µM
In short: as §1

TAB113 = details: P. falciparum in erythrocytes, SYBR Green DNA, 72 h; series mostly up to 28.7 µM
In short: as §1

TAB165 = details: P. falciparum in erythrocytes, SYBR Green DNA, 72 h; series mostly up to 28.7 µM
In short: as §1

W2 = details: P. falciparum in erythrocytes, SYBR Green DNA, 72 h; series mostly up to 12.8 µM
In short: as §1
Potency means the concentration at half of the fitted maximal effect.

CO[C@@H](COC(N)=O)C1=C(N2CC2)C(=O)C(C)=C(N2CC2)C1=O
Potency (CP252): 0.794 µM (active)
Potency (CP256): 1.41 µM (active)
Potency (CP260): 1 µM (active)
Potency (CP265): 0.708 µM (active)
Potency (CP266): 3.79 µM (active)
Potency (CP268): 3.01 µM (active)
Potency (CP269): 0.953 µM (active)
Potency (CP286): 1.12 µM (active)
Potency (CP291): 1.35 µM (active)
Potency (CP297): 1.69 µM (active)
Potency (CP305): 1.9 µM (active)
Potency (CP315): 3.38 µM (active)
Potency (CP325): 3.01 µM (active)
Potency (CP329): 1.51 µM (active)
Potency (DIV14): 1.51 µM (active)
Potency (DIV17): 1.9 µM (active)
Potency (DIV30): 3.01 µM (active)
Potency (Dd2): 0.891 µM (active)
Potency (ECU): 2 µM (active)
Potency (FAB9): 7.94 µM (active)
Potency (GB4): 1.51 µM (active)
Potency (HB3): 2 µM (active)
Potency (ICS): 1 µM (active)
Potency (N140): 1.26 µM (active)
Potency (P93_24): 1.12 µM (active)
Potency (P94_40): 1.12 µM (active)
Potency (PAD): 1.26 µM (active)
Potency (PC15): 2.82 µM (active)
Potency (PC26): 1.9 µM (active)
Potency (PC49): inactive
Potency (SC27B): 1.26 µM (active)
Potency (TAB109): 1.12 µM (active)
Potency (TAB113): 1.26 µM (active)
Potency (TAB165): 0.708 µM (active)
Potency (W2): 0.301 µM (active)
